Inconclusive results are not listed. Calls of active or inactive are those of the source. Unless noted, the call rests on the fitted dose curve; in most records, active means well fitted curve in the direction sought with a large enough effect in the repeat runs; inconclusive means weak or mixed curves; inactive means no such curve, though single readings can be large; an effect the other way counts as inactive or inconclusive.
Experiments:
[1] = qHTS assay to identify small molecule agonists of the estrogen receptor alpha (ER-alpha) signaling pathway in the presence of an antagonist - cell viability counter screen (AID 1259386); details: VM7Luc4E2 viability, CellTiter-Fluor fluorescence, 22 h; series mostly up to 92.4 µM;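 further: cells exposed to compounds for 22 h at 37 °C before the viability read; nearly all actives have a fitted effect of over 30% in size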
Procedure, shortened: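 Steps: 5-day stripped-FBS culture; seed and incubate 24hr; add ICI-182,780 (10.0nM final); pin 15-point compound titration; incubate 22hr at 37C; add CellTiter-Fluor at 21hr; read fluorescence.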

[2] = molecular target: Progesterone receptor (Homo sapiens) (UniProt P06401); assay: qHTS assay to identify small molecule agonists of the progesterone receptor (PR) signaling pathway (AID 1346784; calls by dose curve; further: nearly all actives have a fitted effect of over 30% in size); details: PR-UAS-bla HEK293T, beta-lactamase FRET ratio, 16 h; series mostly up to 92.4 µM
Procedure, shortened: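 PR-UAS-bla HEK 293T cells carrying a UAS-driven beta-lactamase reporter were seeded in medium with 2% charcoal-stripped FBS, preincubated 6 hr at 37C, then exposed to compounds in DMSO for 16 hr; agonism was read by LiveBLAzer B/G FRET fluorescence.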

[3] = qHTS assay to identify small molecule antagonists of the progesterone receptor (PR) signaling pathway - cell viability counter screen (AID 1346798); details: PR-UAS-bla HEK293T viability, CellTiter-Glo luminescence, 16 h; series mostly up to 92.4 µM; further: nearly all actives have a fitted effect of over 50% in size
Procedure, shortened: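 PR-UAS-bla HEK293T cells in medium with 2% charcoal-stripped FBS were treated with compounds plus R5020 for 16 hr at 37C. Cell viability was then read by CellTiter-Glo luminescence after 30 min at room temperature in the same wells.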

[4] = qHTS assay to identify small molecule agonists of the progesterone receptor (PR) signaling pathway - cell viability counter screen (AID 1346799; calls by dose curve; further: nearly all actives have a fitted effect of over 45% in size); details: PR-UAS-bla HEK293T viability, CellTiter-Glo luminescence, 16 h; series mostly up to 92.4 µM
Procedure, shortened: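 PR-UAS-bla HEK293T cells, 3,000 per well in medium with 2% charcoal-stripped FBS, were preincubated 6 hr at 37C, then exposed to compounds for 16 hr; viability was read as CellTiter-Glo luminescence after 30 min at room temperature.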

[5] = qHTS assay to identify small molecule antagonists of the TGF-beta/Smad signaling pathway - cell viability counter screen (AID 1346824); details: SBE-bla HEK293T viability, CellTiter-Glo luminescence; series mostly up to 76.8 µM; further: nearly all actives have a fitted effect of over 50% in size
Procedure, shortened: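 Cytotoxicity counter-screen run in the same wells as the beta-lactamase Smad reporter read: CellTiter-Glo luminescence after 30 min at room temperature. HEK 293T SBE-bla cells had 5 hr compound exposure at 37 C with TGF-beta1 (0.25 ng/mL stock).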

[6] = qHTS assay to identify small molecule agonists of the TGF-beta/Smad signaling pathway - cell viability counter screen (AID 1346829); details: SBE-bla HEK293T viability, CellTiter-Glo luminescence, 5 h; series mostly up to 76.8 µM; further: top concentration of the series differs between compounds; nearly all actives have a fitted effect of over 45% in size
Procedure, shortened: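 CellTiter-Glo luminescence readout; SBE-bla HEK 293T cells, overnight plating, compound 5 hr at 37 C/5% CO2, then bla substrate 2 hr RT, then CellTiter-Glo 30 min RT.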

[7] = qHTS assay to identify small molecule agonists of the TGF-beta/Smad signaling pathway (AID 1346859; active means well fitted activation curve with a large enough effect in the signal ratio in the repeat runs, not every such curve was filed as active; the % refers to the signal ratio); details: SBE-bla HEK293T, TGF-beta/Smad beta-lactamase reporter, 5 h; series mostly up to 76.8 µM
Procedure, shortened: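 HEK 293T cells stably carrying a beta-lactamase reporter driven by the Smad binding element were seeded overnight, exposed to DMSO-dissolved compounds for 5 hr at 37 C, 5% CO2, then loaded with FRET substrate for 2 hr at room temperature.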

[8] = molecular target: Thyrotropin-releasing hormone receptor (Homo sapiens) (UniProt P34981); assay: qHTS assay to identify small molecule antagonists of the thyrotropin-releasing hormone receptor (TRHR) signaling pathway (AID 1346877; active means well fitted inhibition curve with a large enough effect in the repeat runs, not every such curve was filed as active); details: TRHR-HEK293, TRH-induced calcium fluorescence, antagonist mode; series mostly up to 51.3 µM
Procedure, shortened: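 Human TRHR in HEK293 cells; inhibition of the intracellular calcium rise triggered by 1 nM TRH was followed by fluorescence over 3 min. Compounds were run at 15 concentrations, three replicates each.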

[9] = molecular target: Thyrotropin-releasing hormone receptor (Homo sapiens) (UniProt P34981); assay: qHTS assay to identify small molecule agonists of the thyrotropin-releasing hormone receptor (TRHR) signaling pathway (AID 1346891; calls by dose curve); details: TRHR-HEK293 calcium fluorescence, agonist mode; series mostly up to 57.6 µM
Procedure, shortened: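 TRHR-expressing HEK293 cells were plated 18 h at 37 °C/5% CO2, loaded with calcium dye 2 h at 37 °C, then given compound in DMSO; fluorescence was read kinetically for 3 min at 1 s intervals.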

[10] = molecular target: Progesterone receptor (Homo sapiens) (UniProt P06401); assay: qHTS assay to identify small molecule antagonists of the progesterone receptor (PR) signaling pathway (AID 1346795; active means well fitted inhibition curve with a large enough effect in the signal ratio in the repeat runs, not every such curve was filed as active; the % refers to the signal ratio); details: PR-UAS-bla HEK293T, beta-lactamase FRET ratio, 16 h; series mostly up to 92.4 µM
Procedure, shortened: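 PR-UAS-bla HEK293T cells carrying a UAS-driven beta-lactamase reporter were plated in medium with 2% charcoal-stripped FBS and rested 6 hr at 37C. Compounds were added with 1 nM R5020 (final) for 16 hr, then FRET substrate loaded 2 hr at room temperature.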
On the % scale 0 is the no-effect control and ±100 the full control effect.

Progesterone receptor (Homo sapiens), sequence (P06401 whole entry, looked up): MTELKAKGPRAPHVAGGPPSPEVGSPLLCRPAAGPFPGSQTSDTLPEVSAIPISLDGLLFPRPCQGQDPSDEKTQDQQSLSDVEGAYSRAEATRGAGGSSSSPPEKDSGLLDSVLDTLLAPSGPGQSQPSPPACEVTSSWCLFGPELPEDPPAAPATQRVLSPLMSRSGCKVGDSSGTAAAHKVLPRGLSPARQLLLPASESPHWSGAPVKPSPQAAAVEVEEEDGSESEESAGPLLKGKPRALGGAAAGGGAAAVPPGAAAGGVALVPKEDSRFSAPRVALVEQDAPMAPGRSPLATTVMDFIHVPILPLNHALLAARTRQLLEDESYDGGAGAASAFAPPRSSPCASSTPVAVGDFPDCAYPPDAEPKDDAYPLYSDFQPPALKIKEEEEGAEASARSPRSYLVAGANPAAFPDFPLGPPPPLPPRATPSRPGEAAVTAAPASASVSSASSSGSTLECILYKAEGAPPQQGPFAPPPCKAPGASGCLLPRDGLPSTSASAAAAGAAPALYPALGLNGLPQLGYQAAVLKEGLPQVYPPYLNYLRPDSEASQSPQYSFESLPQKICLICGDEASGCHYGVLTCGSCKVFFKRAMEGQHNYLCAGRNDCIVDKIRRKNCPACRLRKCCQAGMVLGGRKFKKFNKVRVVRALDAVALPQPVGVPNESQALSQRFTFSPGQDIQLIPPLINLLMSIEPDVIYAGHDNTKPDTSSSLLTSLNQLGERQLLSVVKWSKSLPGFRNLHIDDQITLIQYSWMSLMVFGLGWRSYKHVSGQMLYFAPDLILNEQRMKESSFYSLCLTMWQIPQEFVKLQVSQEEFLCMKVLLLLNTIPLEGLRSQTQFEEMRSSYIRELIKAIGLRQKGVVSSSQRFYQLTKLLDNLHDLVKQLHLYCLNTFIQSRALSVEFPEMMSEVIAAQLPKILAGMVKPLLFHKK
Thyrotropin-releasing hormone receptor (Homo sapiens), sequence (P34981 whole entry, looked up): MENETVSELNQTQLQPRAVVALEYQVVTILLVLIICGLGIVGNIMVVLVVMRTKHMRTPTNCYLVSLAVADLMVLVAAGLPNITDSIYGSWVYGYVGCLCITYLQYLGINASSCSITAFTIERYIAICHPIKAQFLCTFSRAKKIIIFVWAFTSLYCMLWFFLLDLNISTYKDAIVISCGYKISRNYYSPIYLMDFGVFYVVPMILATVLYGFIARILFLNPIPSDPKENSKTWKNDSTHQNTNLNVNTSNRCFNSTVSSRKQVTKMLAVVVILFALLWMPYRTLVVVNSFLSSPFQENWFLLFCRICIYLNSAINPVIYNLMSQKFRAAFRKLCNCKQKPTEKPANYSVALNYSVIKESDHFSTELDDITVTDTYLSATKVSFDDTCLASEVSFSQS

COCCOCCOCCOCCOCCO
inactive: Potency [1] | Potency [2] | Potency [3] | Potency [4] | outcome [5] | outcome [6] | outcome [7] | outcome [8] | outcome [9]

CC(C)OC(=O)CCCCC(=O)OC(C)C
inactive: Potency [1] | Potency [2] | Potency [3] | Potency [4] | outcome [5] | outcome [6] | outcome [7] | outcome [8] | outcome [9]

CCCOC(OCCC)OCCC
inactive: Potency [1] | Potency [2] | Potency [10] | Potency [4] | outcome [6] | outcome [7]

CCCCCCCCC1CCC(=O)O1 (centres undefined)
inactive: Potency [1] | Potency [2] | Potency [3] | Potency [4] | outcome [5] | outcome [7] | outcome [8] | outcome [9]

CC(=O)Nc1ccc(S(=O)(=O)Cl)cc1
inactive: Potency [1] | Potency [2] | Potency [10] | Potency [4] | outcome [5] | outcome [7] | outcome [8] | outcome [9]

C[Si](C)=O
inactive: activity change, negative = cytotoxicity [1] 2.9% [at 8.39 µM] | activation [2] 1.46% [at 8.39 µM] | activity change, negative = cytotoxicity [3] 4.63% [at 8.39 µM] | activity change, negative = cytotoxicity [4] 7.66% [at 8.39 µM] | viability change, negative = cytotoxic [5] 0.719% [at 6.97 µM] | activation [7] -0.731% [at 6.97 µM]

FC(F)(F)c1ccccc1-n1ccnc1
inactive: Potency [1] | Potency [2] | Potency [10] | Potency [4] | outcome [7] | outcome [8] | outcome [9]

CC1(CO)CN(c2ccccc2)NC1=O (centres undefined)
inactive: Potency [1] | Potency [2] | Potency [10] | Potency [4] | outcome [6] | outcome [7] | outcome [8] | outcome [9]

CC(=O)c1ccc2c(c1)Cc1ccccc1-2
inactive: Potency [1] | Potency [2] | Potency [3] | Potency [4] | outcome [5] | outcome [7] | outcome [8] | outcome [9]

CC(CO)c1ccccc1 (centres undefined)
inactive: Potency [1] | Potency [2] | Potency [10] | Potency [4] | outcome [5] | outcome [6] | outcome [7] | outcome [8] | outcome [9]

CCO[Si](CCCS)(OCC)OCC
inactive: Potency [1] | Potency [2] | Potency [10] | Potency [4] | outcome [6] | outcome [7] | outcome [8] | outcome [9]

COc1cc(NS(=O)(=O)c2ccc(N)cc2)nc(OC)n1
inactive: Potency [1] | Potency [2] | Potency [10] | outcome [5] | outcome [6] | outcome [7] | outcome [8] | outcome [9]

CCCCNC1CC(C)(C)NC(C)(C)C1
inactive: Potency [1] | Potency [2] | Potency [10] | Potency [4] | outcome [6] | outcome [7] | outcome [8] | outcome [9]

N[C@@H](CCC(=O)Nc1ccc([N+](=O)[O-])cc1)C(=O)O
inactive: Potency [1] | Potency [2] | Potency [4] | outcome [5] | outcome [7] | outcome [8] | outcome [9]

COc1cc2c(cc1OC)[C@@H]1CC(=O)[C@@H](CC(C)C)CN1CC2
inactive: Potency [1] | Potency [10] | Potency [3] | Potency [4] | outcome [5] | outcome [6] | outcome [7] | outcome [8] | outcome [9]

BrCc1cccc(Oc2ccccc2)c1
inactive: Potency [1] | Potency [2] | Potency [4] | outcome [5] | outcome [6] | outcome [7] | outcome [8] | outcome [9]

O=C(/N=N/C(=O)OCc1ccccc1)OCc1ccccc1
inactive: Potency [1] | Potency [2] | Potency [3] | Potency [4] | outcome [6] | outcome [7] | outcome [8] | outcome [9]

O=C1c2ccccc2C(=O)C1c1ccccc1
inactive: Potency [1] | Potency [2] | Potency [4] | outcome [5] | outcome [6] | outcome [7] | outcome [8] | outcome [9]

COCCOCCOCCOCCO
inactive: Potency [1] | Potency [10] | Potency [3] | Potency [4] | outcome [7] | outcome [8] | outcome [9]

O=C(NCCN1CCOCC1)c1ccc(Cl)cc1
inactive: Potency [1] | Potency [10] | Potency [3] | Potency [4] | outcome [5] | outcome [6] | outcome [7]

Cc1cc(C(C)(C)C)c(O)c(C)c1CC1=NCCN1
inactive: Potency [1] | Potency [2] | Potency [3] | outcome [5] | outcome [6] | outcome [7] | outcome [8] | outcome [9]
